An excerpt weighted towards active compounds, which were near 3.4% of everything screened.
RE007 growth inh – qHTS Assay for Inhibitors of the HIV-1 protein Vpr. S. pombe RE007 Vpr strain, BacTiter-Glo ATP luminescence, 24 h. Potency, µM (highest dose often 92.2 µM), for inactives: at the highest dose activity change, negative = less growth, most hits filed as inhibitors. 0.21% of 360,000 active. AID 651644, 2012; active = well fitted falling curve with a large enough effect; inconclusive = small, poorly fitted or top-dose-only effect; inactive = no such curve, though single readings can be large or run the other way; note: nearly all actives have a fitted effect of over 50% in size
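Fission yeast RE007 carrying one integrated HIV-1 vpr copy, seeded at OD 0.01 in PMG+AL medium with 23 nL pinned compound. Grown 24 h at 30 degrees; viability read by BacTiter-Glo luminescence after 5 min.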
AmpC inh detg – qHTS Inhibitors of AmpC Beta-Lactamase (assay with detergent); 0.041% of 370,000 active; AmpC hydrolysis of nitrocefin, absorbance 480 nm, 0.01% Triton; Potency, µM (doses to about 114 µM), inactives show top-dose activity change, negative = inhibition, hits mostly inhibitors;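 note: 0% = no-compound wells and -100% = no-enzyme wells; nearly all actives have a fitted effect of over 25% in size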
Target sequence (P00811 whole entry, looked up): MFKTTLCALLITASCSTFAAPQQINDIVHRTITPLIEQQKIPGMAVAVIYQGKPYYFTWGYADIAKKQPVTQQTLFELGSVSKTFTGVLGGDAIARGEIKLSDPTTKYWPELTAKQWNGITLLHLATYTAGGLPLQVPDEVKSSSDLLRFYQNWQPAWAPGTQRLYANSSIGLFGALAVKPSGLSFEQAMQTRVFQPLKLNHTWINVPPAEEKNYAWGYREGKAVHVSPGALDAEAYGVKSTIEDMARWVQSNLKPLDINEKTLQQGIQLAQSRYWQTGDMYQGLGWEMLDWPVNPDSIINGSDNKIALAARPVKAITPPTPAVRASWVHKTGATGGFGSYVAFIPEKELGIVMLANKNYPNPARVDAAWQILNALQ
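20 mM phosphate pH 7.0 + 0.01% (detergent screen) or 0.0001% Triton X-100; 5.3 nM AmpC reagent; cpd preinc 15 min RT; nitrocefin (800 uM stock) to start; A480 q20 s × 4 min; Activity was normalised to no-enzyme and no-compound control wells.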
Sm TGR block – qHTS Assay for the Inhibitors of Schistosoma Mansoni Peroxiredoxins; purified TGR, DTNB reduction, TNB absorbance 405 nm; Potency, µM (top dose mostly 114 µM), inactives show at the top dose activity change, negative = inhibition, most hits filed as inhibitors; 3% of 360,000 active; AID 485364, 2010; note: nearly all actives have a fitted effect of over 60% in size
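Kinetic colorimetric format: TGR-catalysed, NADPH-driven DTNB reduction monitored via TNB absorbance. Enzyme dispensed at 20 nM; compound exposure 15 min at room temperature before reaction start.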
AmpC inh no detg – qHTS Inhibitors of AmpC Beta-Lactamase (assay without detergent); P00811; AmpC nitrocefin hydrolysis, absorbance 480 nm, 0.0001% Triton; Potency, µM (doses to about 57.1 µM), for the others: at the highest dose activity change, negative = inhibition, most hits filed as inhibitors; 0.52% of 330,000 active; AID 485341, 2010;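 note: plate controls were no compound for no effect and no enzyme for full effect; nearly all actives have a fitted effect of over 20% in size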
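AmpC (5.3 nM in the dispensed reagent) in 20 mM phosphate pH 7.0 with 0.01% (detergent screen) or 0.0001% Triton X-100 was preincubated with compounds for 15 min at room temperature. Nitrocefin was then added from an 800 uM solution, and hydrolysis was followed at 480 nm.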
Giardia FBPA inh-1 – qHTS Assay for Inhibitors of Fructose-1,6-bisphosphate Aldolase from Giardia Lamblia. Potency, µM (highest dose often 59.6 µM), inactives show at the top dose activity, negative = inhibition, hits mostly inhibitors. purified Giardia FBPA. A8B2U2. AID 2451, 2010. 0.71% of 290,000 active; note: nearly all actives have a fitted effect of over 55% in size
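40 nM FBPA preincubated 10 min at RT with compound (up to 57.5 uM final), then substrate plus GAPDH/TPI/NAD/arsenate coupling and diaphorase/resazurin added. Fluorescence read after 20 min at RT, 525/598 nm.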
Giardia growth – qHTS Assay for Inhibitors of Fructose-1,6-bisphosphate Aldolase from Giardia Lamblia: Giardia lamblia growth inhibition | AID 2785, 2010 | Potency, µM (doses to about 57.5 µM), inactives show at the highest dose activity change, negative = inhibition, actives largely listed as inhibitors | Giardia lamblia trophozoite growth inhibition | 5% of 1,500 active | shares compounds with Giardia FBPA inh-1;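 note: trophozoites exposed to compound for 48 h at 37 °C; nearly all actives have a fitted effect of over 70% in size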
Mammalian tox – qHTS Assay for Inhibitors of Fructose-1,6-bisphosphate Aldolase from Giardia Lamblia: Mammalian cellular toxicity; shares compounds with Giardia FBPA inh-1; mammalian cell viability counter-screen, qHTS; Potency, µM (doses to about 57.5 µM), without a hit: at the top dose viability change, negative = toxicity, actives largely listed as inhibitors; 4% of 1,500 active; AID 2786, 2010;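 note: Chinese hamster ovary cells used as mammalian cytotoxicity surrogate; viability measured as cellular ATP by luminescence; compound exposure lasted 48 h before reading; nearly all actives have a fitted effect of over 60% in size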
Giardia FBPA inh-2 – qHTS Assay for Inhibitors of Fructose-1,6-bisphosphate Aldolase from Giardia Lamblia: Primary screen confirmation | shares compounds with Giardia FBPA inh-1 | purified Giardia aldolase enzyme activity, qHTS | Potency, µM (series often up to 57.5 µM), for the others: at the highest dose activity change, negative = inhibition, hits mostly inhibitors | 5% of 1,500 active; note: nearly all actives have a fitted effect of over 45% in size
Rabbit FBPA inh – qHTS Assay for Inhibitors of Fructose-1,6-bisphosphate Aldolase from Giardia Lamblia: Rabbit FBPA Selectivity | shares compounds with Giardia FBPA inh-1 | Rabbit muscle FBPA enzyme inhibition, selectivity counter-screen | Potency, µM (highest dose often 57.5 µM), for inactives: at the highest dose activity, negative = inhibition, hits mostly inhibitors | 4% of 1,500 active | AID 2794, 2010; note: nearly all actives have a fitted effect of over 60% in size
Target sequence (P00883 whole entry, looked up): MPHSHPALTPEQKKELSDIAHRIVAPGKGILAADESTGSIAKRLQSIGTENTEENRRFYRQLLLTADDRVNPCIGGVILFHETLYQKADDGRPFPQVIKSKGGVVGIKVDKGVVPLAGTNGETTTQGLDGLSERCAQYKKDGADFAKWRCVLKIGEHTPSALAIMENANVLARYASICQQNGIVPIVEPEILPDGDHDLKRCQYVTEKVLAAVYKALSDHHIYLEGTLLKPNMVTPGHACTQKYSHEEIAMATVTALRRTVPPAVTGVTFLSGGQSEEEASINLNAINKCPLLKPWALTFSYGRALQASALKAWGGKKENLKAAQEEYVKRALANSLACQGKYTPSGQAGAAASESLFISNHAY
GAPDH counter – qHTS Assay for Inhibitors of Fructose-1,6-bisphosphate Aldolase from Giardia Lamblia: Coupling assay counterscreen confirmation | shares compounds with Giardia FBPA inh-1 | Potency, µM (doses to about 57.5 µM), for the others: at the top dose activity change, negative = inhibition, hits mostly inhibitors | AID 2795, 2010 | GAPDH coupling enzyme counterscreen, biochemical, qHTS | 6% of 1,500 active; note: nearly all actives have a fitted effect of over 55% in size
* hit, by the source's call; ? = inconclusive; nt = no result shown; ! = a repeat was not active; [ ] = dose if it differs, or a comment. Unless noted, calls come from the whole dose curve; as a rule, active = well fitted curve in the direction sought with a large enough effect; inconclusive = small, poorly fitted or top-dose-only effect, or another doubt; inactive = no such curve, though single readings can be large; an effect the other way counts as inactive or inconclusive. Unless noted, % is set by controls: 0 for no effect and ±100 for the full control effect; potency is the fitted concentration of half-maximal effect.

SMILES	RE007 growth inh	AmpC inh detg	Sm TGR block	AmpC inh no detg	Giardia FBPA inh-1	Giardia growth	Mammalian tox	Giardia FBPA inh-2	Rabbit FBPA inh	GAPDH counter
S=C(Nc1ccccc1)c1ccccn1	?	-4%	-6%	-25%	3.2µM*!	-14%[38.3 µM]	20µM*	-8%	-8%	-10%
OCCN(CCO)c1ccc2ccccc2c1	8%	?	34%	-20%	16µM*	-17%[10.4 µM]	-18%	4µM*	?	-26%
CCC(C)NCCOc1cc(C)cc(C)c1C (centres undefined)	-4%	2%	nt	-10%	16µM*	21%	1%	5%	3%	8%
CC1=NN(c2ccccc2)C(=O)/C1=C\c1ccc(Oc2ccc([N+](=O)[O-])cc2[N+](=O)[O-])cc1	-20%	?	13µM*	?	-24%	nt	nt	nt	nt	nt
COC1=C(c2ccccc2)C(=O)c2ccccc2C1=O	?	6%	-32%	-5%	?	nt	nt	nt	nt	nt
O=S(=O)(NCCc1nnc2ccc(SCc3cccnc3)nn12)c1ccccc1	7%	2%	0%	-8%	5%	nt	nt	nt	nt	nt
COc1ccc(N(C(=O)c2cccnc2)S(=O)(=O)c2cccc([N+](=O)[O-])c2)cc1	15%	3%	?	4%	2%	nt	nt	nt	nt	nt
CCOC(=O)Nc1ccc2c(c1)N(C(=O)CCN(CC)CC)c1ccccc1CC2	-5%	?	-9%	30%	0%	nt	nt	nt	nt	nt
O=C(Nc1nnc(-c2ccco2)o1)c1ccc(S(=O)(=O)N2CCCC2)cc1	16%	7%	-4%	-24%	5µM*	0%[10.4 µM]	-6%	11%	12%	-15%
COc1cccc(NC(=O)CN(C)CC(=O)c2c(C)[nH]c3ccccc23)c1	8%	0%	18µM*	-4%	nt	nt	nt	nt	nt	nt
O=C(O)c1ccc(NC(=S)NC(=O)c2cccnc2)cc1	-8%	-11%	35µM*	-12%	3.5µM*	-5%[38.3 µM]	-14%	8%	15%	8%
COc1ccc(C)cc1Nc1n[n+](-c2ccccc2)c(-c2ccc(NC(C)=O)cc2)s1	2%	?	-25%	6%	22µM*	?	1%	4%	-5%	11%
Fc1ccc(C2NCCn3cccc32)cc1 (centres undefined)	-3%	3%	-8%	39%	-1%	nt	nt	nt	nt	nt
O=C(O)/C=C/c1ccc2ccccc2n1	-6%	0%	8%	-18%	6%	nt	nt	nt	nt	nt
Nc1ccc(N2CCCCC2)c(S(=O)(=O)Nc2ccccc2Cl)c1	-4%	2%	5%	-35%	16µM*	29%	-9%	-7%	5%	-11%
Cc1ccc(S(=O)(=O)Nc2nnc(CC(C)(C)C)s2)cc1	-12%	?	11%	-27%	-9%	nt	nt	nt	nt	nt
CCC1(C)Cc2c(C#N)c(N)sc(=S)c2CO1 (centres undefined)	-3%	-9%	?	-18%	2.2µM*	6%[10.4 µM]	-6%	-17%	-6%	-13%
COc1ccccc1C(=O)OC(C)CN1CCN(C)CC1 (centres undefined)	-5%	0%	-30%	-5%	32µM*	-5%[10.4 µM]	3%	6%	2%	-12%
CC(=O)OCCNc1cc(SCc2ccco2)c2nonc2c1[N+](=O)[O-]	nt	-6%	21%	-15%	?	nt	nt	nt	nt	nt
COc1ccccc1-c1nc2c(c(SCC(=O)N3CCCCC3)n1)Cc1c(CO)cnc(C)c1O2	8%	2%	?	104%	-13%	nt	nt	nt	nt	nt
COc1ccccc1-c1cnc(C(O)c2ccc(Cl)c(F)c2)[nH]1 (centres undefined)	2%	nt	nt	nt	nt	nt	nt	nt	nt	nt
COCCn1c(=O)c(-c2ccc(OC)cc2)nc2cnc(N3CCNCC3)nc21	nt	nt	nt	nt	-1%	nt	nt	nt	nt	nt
CC(=O)Nc1ccc(S(=O)(=O)NCCSCc2ccco2)cc1	-1%	1%	?	-46%	-6%	nt	nt	nt	nt	nt
COc1ccc(NC(=S)NC(=O)c2cccnc2)cc1	-4%	-8%	22µM*	-20%	7.9µM*	22µM*	5%	6%	4%	4%
O=C(O)c1ccccc1NCN1C(=O)C2CC=C(Cl)CC2C1=O (centres undefined)	34%	-5%	3%	-21%	1%	nt	nt	nt	nt	nt
CC(C)(C)n1nc2c(c1NC(=O)c1ccc(Cl)c([N+](=O)[O-])c1)CS(=O)(=O)C2	-6%	-8%	-27%	-17%	2%	nt	nt	nt	nt	nt
COC(=O)c1[nH]c2ccc(C)cc2c1NC(=O)CN1CCCC(C)(C)C1	-6%	2%	-8%	23%	-1%	nt	nt	nt	nt	nt
CC(=O)Nc1cccc(/C(C)=N/NC(N)=S)c1	19%	-8%	-4%	-12%	18µM*	14%	-20%	7%	3%	7%
Cc1cc(Br)ccc1OCCOCCN1CCCC1	-2%	-7%	-6%	13%	16µM*	2%[10.4 µM]	-3%	-7%	6%	-11%
CSCCCNC(=S)N1CCc2ccccc2C1	-20%	1%	-7%	-26%	-7%	nt	nt	nt	nt	nt
